# PubChem BioAssay (NCI)
# This is part of a sample that, as a whole, favours compounds with a hit. Of some 79,000 tested, about 15% had one in any assay. Values without a mark were called inactive. Activity calls are given as the source filed them. Rule as the data show it: active = growth inhibition above about 70%; inactive = the rest.
# What was measured:
# [1] = NCI Yeast Anticancer Drug Screen. Data for the wt1 strain (AID 149);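 also: 0% = growth of vehicle-treated wt1 cultures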; conditions: S. cerevisiae wt1 strain (SPY 50644) growth inhibition, hits give high values
# Method in brief: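 The wt1 strain was treated with compounds, and growth was compared with vehicle-treated cultures to give inhibition.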
# [2] = NCI Yeast Anticancer Drug Screen. Data for the rad50EPP+ strain (AID 151);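 also: 0% = growth of vehicle-treated control cultures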; conditions: S. cerevisiae rad50 mutant strain, hits give high values
# Method in brief: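 Yeast strain carrying rad50 alteration (rad50EPP+) exposed to compounds; growth inhibition measured relative to vehicle-treated controls.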
# [3] = NCI Yeast Anticancer Drug Screen. Data for the mgt1 strain (AID 153); conditions: S. cerevisiae mgt1 mutant growth inhibition, hits give high values
# Method in brief: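 Yeast mgt1 strain (DNA repair/cell-cycle alteration panel) exposed to compounds; growth inhibition measured relative to vehicle-treated controls.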
# [4] = NCI Yeast Anticancer Drug Screen. Data for the rad50 strain (AID 155);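 also: 0% = growth of vehicle-only cultures of the same strain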; conditions: S. cerevisiae rad50 strain growth inhibition, hits give high values
# Method in brief: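 Cells are treated with compound, grown, and their growth is then scored against vehicle-only cultures of the same repair-deficient yeast strain.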
# [5] = NCI Yeast Anticancer Drug Screen. Data for the mec2-1 strain (AID 157); conditions: S. cerevisiae mec2-1 strain, hits give high values
# Method in brief: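 mec2-1 yeast strain, carrying an alteration in DNA damage repair or cell cycle control, was exposed to compounds; growth inhibition was measured relative to vehicle-treated controls.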
# [6] = NCI Yeast Anticancer Drug Screen. Data for the rad14 strain (AID 159);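 also: 0% = growth of vehicle-treated control cultures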; conditions: S. cerevisiae rad14 strain growth inhibition, hits give high values
# Method in brief: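 Readout: yeast growth inhibition, referenced to vehicle-only cultures. Strain bears a defined alteration in DNA damage repair.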
# [7] = NCI Yeast Anticancer Drug Screen. Data for the sgs1 mgt1 strain (AID 161);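 also: 0% = growth of cultures given vehicle only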; conditions: S. cerevisiae sgs1 mgt1 strain, hits give high values
# Method in brief: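 This yeast growth screen uses a strain with defined DNA-repair lesions; compound-treated growth is compared with vehicle-treated growth.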
# [8] = NCI Yeast Anticancer Drug Screen. Data for the CLN2oe strain (AID 163);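 also: 0% = growth of vehicle-only control cultures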; conditions: S. cerevisiae CLN2oe strain, hits give high values
# Method in brief: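 Yeast cells carrying a defined cell-cycle control alteration were exposed to test compounds. Growth inhibition was scored against vehicle-treated control cultures.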
# [9] = NCI Yeast Anticancer Drug Screen. Data for the cln2 rad14 strain (AID 165);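 also: 0% = growth equal to vehicle treated cultures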; conditions: S. cerevisiae cln2 rad14 strain, hits give high values
# Method in brief: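 Yeast carrying cln2 and rad14 alterations (cell cycle control and DNA damage repair) were exposed to compounds. Growth inhibition was measured against vehicle-treated controls.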
# [10] = NCI Yeast Anticancer Drug Screen. Data for the bub3 strain (AID 167); conditions: S. cerevisiae bub3 mutant strain, hits give high values
# Method in brief: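 Part of a panel of yeast mutants defective in DNA damage repair or cell cycle regulation. Each strain is grown with compound, and inhibition is calculated relative to solvent-treated cultures.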
# [11] = NCI Yeast Anticancer Drug Screen. Data for the wt2 strain (AID 169);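 also: 0% = growth of vehicle-treated yeast cultures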; conditions: S. cerevisiae wt2 strain growth inhibition, hits give high values
# Method in brief: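 Yeast cells were exposed to test compounds, and growth inhibition was measured relative to vehicle-treated controls.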
# [12] = NCI Yeast Anticancer Drug Screen. Data for the mlh1 strain (AID 171);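 also: 0% = growth of vehicle-treated control cultures of the same strain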; conditions: S. cerevisiae mlh1 strain growth inhibition, hits give high values
# Method in brief: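 Yeast carrying a defined genetic alteration in DNA damage repair or cell cycle control were exposed to test compounds. Growth inhibition was measured relative to vehicle-treated controls.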
# [13] = NCI Yeast Anticancer Drug Screen. Data for the sgs1 strain (AID 173);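 also: 0% = growth of vehicle-only control cultures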; conditions: S. cerevisiae sgs1 mutant, hits give high values
# Method in brief: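 Yeast mutant strains carrying defined defects in DNA damage repair or cell cycle control were exposed to test compounds. Growth inhibition was scored against vehicle-treated controls.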
# [14] = NCI Yeast Anticancer Drug Screen. Data for the mlh1 rad18 strain (AID 175); conditions: S. cerevisiae mlh1 rad18 strain growth inhibition, hits give high values
# Method in brief: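 Growth inhibition of the yeast strain was measured after compound exposure and expressed relative to vehicle-treated controls. The strain carries defined defects in DNA damage repair.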
# [15] = NCI Yeast Anticancer Drug Screen. Data for the rad18 strain (AID 177); conditions: S. cerevisiae rad18 mutant growth inhibition, hits give high values
# Method in brief: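 Yeast carrying a defined DNA damage repair alteration were exposed to compounds. Growth inhibition was expressed relative to vehicle-treated controls.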
# [16] = at 5.0 µM (retest, dose inferred, filed as 0.5)
# [17] = at 50.0 µM (retest, dose inferred, filed as 5.0)
structure (smiles),measurement,setting,value
c1ccc(C2=NNC3c4ccccc4-c4ccccc4N3C2)cc1 (stereo unspecified),growth inhibition,[1]; at 1.2 µM,-4%
same,growth inhibition,[1]; at 3.7 µM,-5%
same,growth inhibition,[1]; at 11.0 µM,-3%
same,growth inhibition,[1]; at 33.0 µM,0%
same,growth inhibition,[1]; at 100.0 µM,10%
same,growth inhibition,[2]; at 1.2 µM,-2%
same,growth inhibition,[2]; at 3.7 µM,1%
same,growth inhibition,[2]; at 11.0 µM,5%
same,growth inhibition,[2]; at 33.0 µM,27%
same,growth inhibition,[2]; at 100.0 µM,35%
same,growth inhibition,[3]; at 1.2 µM,-1%
same,growth inhibition,[3]; at 3.7 µM,8%
same,growth inhibition,[3]; at 11.0 µM,-4%
same,growth inhibition,[3]; at 33.0 µM,-2%
same,growth inhibition,[3]; at 100.0 µM,47%
same,growth inhibition,[4]; at 1.2 µM,0%
same,growth inhibition,[4]; at 3.7 µM,9%
same,growth inhibition,[4]; [16],16%
same,growth inhibition,[4]; at 11.0 µM,11%
same,growth inhibition,[4]; at 33.0 µM,33%
same,growth inhibition,[4]; [17],67%
same,growth inhibition,[4]; at 50.0 µM,84.9% (active)
same,growth inhibition,[4]; at 100.0 µM,92% (active)
same,growth inhibition,[5]; at 1.2 µM,1%
same,growth inhibition,[5]; at 3.7 µM,2%
same,growth inhibition,[5]; [16],6%
same,growth inhibition,[5]; at 11.0 µM,3%
same,growth inhibition,[5]; at 33.0 µM,5%
same,growth inhibition,[5]; [17],7%
same,growth inhibition,[5]; at 50.0 µM,12.4%
same,growth inhibition,[5]; at 100.0 µM,43%
same,growth inhibition,[6]; at 1.2 µM,-5%
same,growth inhibition,[6]; at 3.7 µM,-11%
same,growth inhibition,[6]; at 11.0 µM,0%
same,growth inhibition,[6]; at 33.0 µM,8%
same,growth inhibition,[6]; at 100.0 µM,26%
same,growth inhibition,[7]; [16],6%
same,growth inhibition,[7]; [17],35%
same,growth inhibition,[7]; at 50.0 µM,1.35%
same,growth inhibition,[8]; at 1.2 µM,0%
same,growth inhibition,[8]; at 3.7 µM,-5%
same,growth inhibition,[8]; at 11.0 µM,-3%
same,growth inhibition,[8]; at 33.0 µM,1%
same,growth inhibition,[8]; at 100.0 µM,8%
same,growth inhibition,[9]; [16],-122%
same,growth inhibition,[9]; [17],38%
same,growth inhibition,[9]; at 50.0 µM,19.5%
same,growth inhibition,[10]; at 1.2 µM,2%
same,growth inhibition,[10]; at 3.7 µM,-14%
same,growth inhibition,[10]; [16],1%
same,growth inhibition,[10]; at 11.0 µM,5%
same,growth inhibition,[10]; at 33.0 µM,11%
same,growth inhibition,[10]; [17],55%
same,growth inhibition,[10]; at 50.0 µM,41%
same,growth inhibition,[10]; at 100.0 µM,42%
same,growth inhibition,[11]; at 1.2 µM,-6%
same,growth inhibition,[11]; at 3.7 µM,-5%
same,growth inhibition,[11]; at 11.0 µM,-6%
same,growth inhibition,[11]; at 33.0 µM,1%
same,growth inhibition,[11]; at 100.0 µM,68%
same,growth inhibition,[12]; at 1.2 µM,-1%
same,growth inhibition,[12]; at 3.7 µM,9%
same,growth inhibition,[12]; at 11.0 µM,2%
same,growth inhibition,[12]; at 33.0 µM,19%
same,growth inhibition,[12]; at 100.0 µM,58%
same,growth inhibition,[13]; at 1.2 µM,-3%
same,growth inhibition,[13]; at 3.7 µM,-4%
same,growth inhibition,[13]; at 11.0 µM,-5%
same,growth inhibition,[13]; at 33.0 µM,2%
same,growth inhibition,[13]; at 100.0 µM,16%
same,growth inhibition,[14]; [16],11%
same,growth inhibition,[14]; [17],50%
same,growth inhibition,[14]; at 50.0 µM,34%
same,growth inhibition,[15]; at 1.2 µM,0%
same,growth inhibition,[15]; at 3.7 µM,0%
same,growth inhibition,[15]; at 11.0 µM,-2%
same,growth inhibition,[15]; at 33.0 µM,7%
same,growth inhibition,[15]; at 100.0 µM,55%
O=C1c2ccccc2C2CCC1c1ccccc12 (stereo unspecified),growth inhibition,[1]; at 1.2 µM,-12%
same,growth inhibition,[1]; at 3.7 µM,-14%
same,growth inhibition,[1]; at 11.0 µM,-13%
same,growth inhibition,[1]; at 33.0 µM,-6%
same,growth inhibition,[1]; at 100.0 µM,97% (active)
same,growth inhibition,[2]; at 1.2 µM,1%
same,growth inhibition,[2]; at 3.7 µM,-4%
same,growth inhibition,[2]; at 11.0 µM,-2%
same,growth inhibition,[2]; at 33.0 µM,50%
same,growth inhibition,[2]; at 100.0 µM,68%
same,growth inhibition,[3]; at 1.2 µM,-12%
same,growth inhibition,[3]; at 3.7 µM,6%
same,growth inhibition,[3]; at 11.0 µM,5%
same,growth inhibition,[3]; at 33.0 µM,17%
same,growth inhibition,[3]; at 100.0 µM,97% (active)
same,growth inhibition,[4]; at 1.2 µM,-19%
same,growth inhibition,[4]; at 3.7 µM,-5%
same,growth inhibition,[4]; [16],0%
same,growth inhibition,[4]; at 11.0 µM,3%
same,growth inhibition,[4]; at 33.0 µM,20%
same,growth inhibition,[4]; [17],-29%
same,growth inhibition,[4]; at 50.0 µM,62.9%
same,growth inhibition,[4]; at 100.0 µM,94% (active)
same,growth inhibition,[5]; at 1.2 µM,-24%
same,growth inhibition,[5]; at 3.7 µM,-14%
same,growth inhibition,[5]; [16],-6%
same,growth inhibition,[5]; at 11.0 µM,3%
same,growth inhibition,[5]; at 33.0 µM,12%
same,growth inhibition,[5]; [17],-19%
same,growth inhibition,[5]; at 50.0 µM,-6.1%
same,growth inhibition,[5]; at 100.0 µM,98% (active)
same,growth inhibition,[6]; at 1.2 µM,-25%
same,growth inhibition,[6]; at 3.7 µM,-24%
same,growth inhibition,[6]; at 11.0 µM,-17%
same,growth inhibition,[6]; at 33.0 µM,-6%
same,growth inhibition,[6]; at 100.0 µM,97% (active)
same,growth inhibition,[7]; [16],-15%
same,growth inhibition,[7]; [17],-7%
same,growth inhibition,[7]; at 50.0 µM,9.45%
same,growth inhibition,[8]; at 1.2 µM,2%
same,growth inhibition,[8]; at 3.7 µM,-5%
same,growth inhibition,[8]; at 11.0 µM,7%
same,growth inhibition,[8]; at 33.0 µM,59%
same,growth inhibition,[8]; at 100.0 µM,98% (active)
same,growth inhibition,[9]; [16],-19%
same,growth inhibition,[9]; [17],13%
same,growth inhibition,[9]; at 50.0 µM,18.3%
same,growth inhibition,[10]; at 1.2 µM,-22%
same,growth inhibition,[10]; at 3.7 µM,-30%
same,growth inhibition,[10]; [16],-32%
same,growth inhibition,[10]; at 11.0 µM,-33%
same,growth inhibition,[10]; at 33.0 µM,33%
same,growth inhibition,[10]; [17],89% (active)
same,growth inhibition,[10]; at 50.0 µM,7.05%
same,growth inhibition,[10]; at 100.0 µM,97% (active)
same,growth inhibition,[11]; at 1.2 µM,-1%
same,growth inhibition,[11]; at 3.7 µM,-11%
same,growth inhibition,[11]; at 11.0 µM,4%
same,growth inhibition,[11]; at 33.0 µM,0%
same,growth inhibition,[11]; at 100.0 µM,97% (active)
same,growth inhibition,[12]; at 1.2 µM,-3%
same,growth inhibition,[12]; at 3.7 µM,6%
same,growth inhibition,[12]; at 11.0 µM,14%
same,growth inhibition,[12]; at 33.0 µM,28%
same,growth inhibition,[12]; at 100.0 µM,94% (active)
same,growth inhibition,[13]; at 1.2 µM,-12%
same,growth inhibition,[13]; at 3.7 µM,-18%
same,growth inhibition,[13]; at 11.0 µM,-18%
same,growth inhibition,[13]; at 33.0 µM,18%
same,growth inhibition,[13]; at 100.0 µM,96% (active)
same,growth inhibition,[14]; [16],-45%
same,growth inhibition,[14]; [17],26%
same,growth inhibition,[14]; at 50.0 µM,10.6%
same,growth inhibition,[15]; at 1.2 µM,-40%
same,growth inhibition,[15]; at 3.7 µM,-30%
same,growth inhibition,[15]; at 11.0 µM,-38%
same,growth inhibition,[15]; at 33.0 µM,-26%
same,growth inhibition,[15]; at 100.0 µM,96% (active)
